# ABHD5 PLIN5 PPI: ABHD5-PLIN5 interaction inhibitors, primary screen, cell lysate, split luciferase complementation, luminescence | inhibition, % at 4 µM | Perilipin-5 (Homo sapiens) + 1-acylglycerol-3-phosphate O-acyltransferase ABHD5 (Homo … | Split G. princeps luciferase complementation, 4 h | hit rate 0.78% among 360,000 | AID 602281, 2012;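 active = inhibition above the mean inhibition across every tested compound plus 3 SD, cut at about 22% in these data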;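 also: 0% = DMSO only wells and the 100% control is not disclosed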
# NOD2 RIPK2 PPI: NOD2-RIPK2 binding disruptors in cells, primary screen, fluorescence, CHO cells, BLA complementation; Receptor-interacting serine/threonine-protein kinase 2 (Homo sapiens), O43353; CCF4 ratio; inhibition, % at 4.98 µM; hit rate 0.38% among 360,000; AID 624267, 2012; in the data active = inhibition above about 21%;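 also: 0% = vehicle only and 100% = reference blocker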
# TLR9-MyD88 inh: inhibitors of TLR9-MyD88 association in cells, primary screen, cell-based, CHO, BLA complementation, fluorescence | inhibition, % at 4.98 µM | AID 504734, 2011 | Toll-like receptor 9 (Homo sapiens) + Myeloid differentiation primary response protein … | hit rate 0.21% among 340,000 | CCF4 FRET ratio;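 active = inhibition above the mean over all tested compounds plus 3 SD, cut at about 21% in these data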;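 also: 0% = DMSO only wells and 100% = clavulanate BLA inhibitor control wells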
# TLR4-MyD88 BLA: inhibitors of TLR4-MyD88 association in cells, primary screen, cell-based, HeLa CL3-4, BLA complementation, FRET ratio; Toll-like receptor 4 (Homo sapiens) + Myeloid differentiation primary response protein …; HeLa CL3-4 TLR4/MyD88 BLA complementation; inhibition, % at 8.4 µM; hit rate 0.18% among 200,000; AID 861, 2007; in the data active = inhibition above about 25%;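 also: 0% = vehicle and 100% = reference inhibitor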
# Active calls of the source: *; x = no result shown. A selection: hits, their analogues and other compounds. The true share with any hit is near 1.2%.
SMILES,ABHD5 PLIN5 PPI,NOD2 RIPK2 PPI,TLR9-MyD88 inh,TLR4-MyD88 BLA
O=C(c1ccc(Cl)c(S(=O)(=O)N2CCOCC2)c1)N1CCCCCC1,6,-4,-6,x
Cc1ccc(/C=C/C(O)=C2/C(=O)N(C)C3(C)CC2c2ccccc2O3)cc1 (stereo not drawn),22*,-9,-10,10
C=CCOc1ccc(/C=C\c2nc(O)c([N+](=O)[O-])c(=O)[nH]2)cc1OC,3,-3,0,x
COc1ccc(OC)c(NC(=O)C2(C)CCN2C(=O)C2(c3ccc(Cl)cc3)CCC2)c1 (stereo not drawn),-4,-5,x,x
CCCCC(=O)NC(c1ccc(Cl)cc1)c1ccc2cccnc2c1O (stereo not drawn),22*,5,8,x
COc1ccc(C(=O)Oc2ccc3oc(=O)sc3c2)cc1,23*,-5,-4,-2
O=C(CSc1nnc(-c2ccccc2F)o1)N1CCNC1=O,8,5,-1,x
NC(=S)N/N=C/c1c(O)ccc2ccccc12,17,16,11,x
O=[N+]([O-])/C=C/c1c(OCc2ccccc2)ccc2ccccc12,84*,82*,27*,13
CCN1C(=O)[C@H]2[C@@H](c3ccc(-c4ccc(C(C)=O)cc4)c(OC)c3)N[C@@](Cc3ccccc3)(C(=O)OC)[C@H]2C1=O,-4,1,1,x
C[C@@H]1CN([C@H](C)CO)C(=O)CCCn2cc(nn2)CO[C@H]1CN(C)C(=O)Nc1ccc(F)cc1,7,0,4,x
Cc1cc(O)c(C2=Nc3ccccc3SC(c3ccc(Cl)cc3)C2)c(=O)o1 (stereo not drawn),-10,-2,5,5
Cc1ccc(N2C(=O)c3cccc4c(C(=O)O)ccc(c34)C2=O)cc1,x,x,x,-14
O=[N+]([O-])c1ccc(NN=Cc2ccccc2O)nc1,4,19,15,x
O=C(O)CCCN1C(=O)/C(=C\c2ccccc2OCc2ccccc2)SC1=S,-1,0,-5,x
CCOC(=O)C1=C(c2ccccc2)N=c2s/c(=C\c3cc(OC)c(OC)c(OC)c3)c(=O)n2C1c1cccs1 (stereo not drawn),0,11,22*,24
Cc1cc(C)c2c(=O)n(CC(=O)Nc3cccc(Cl)c3C)sc2n1,48*,18,8,x
Cc1ccc(-n2c(SCC(N)=O)nnc2-c2ccco2)cc1,-1,16,-10,x
O=S(=O)(O)c1cc(O)c2c(O)c(N=Nc3cc(Cl)ccc3O)c(S(=O)(=O)O)cc2c1,24*,-7,-2,x
Cc1cc(C)c(CSc2ncc(-c3ccc([N+](=O)[O-])cc3)[nH]2)c(C)c1,-18,41*,17,14
CC1(C)CC(=O)C(CC(=O)Nc2ccc(S(N)(=O)=O)cc2)=C(O)C1,5,6,-8,-17
COc1ccc(-c2[nH][nH]c(=O)c2NC(=O)c2ccccn2)cc1,-24,5,x,x
COc1ccccc1C(=O)Nc1c(C(=O)N(CCN(C)C)Cc2ccco2)oc2ccccc12,22*,-3,2,x
NC(=O)CSc1nc2scc(-c3ccco3)c2c(=O)n1-c1ccccc1,49*,3,-27,-6
O=C1CCSC2=C1SCc1sccc12,22*,-11,x,x
SMILES,ABHD5 PLIN5 PPI,NOD2 RIPK2 PPI,TLR9-MyD88 inh,TLR4-MyD88 BLA
Cc1ccc(-c2csc(NC(=O)c3cccc(N4C(=O)CCC4=O)c3)n2)o1,22*,2,-2,-9
O=C1CSC(c2nn(-c3ccccc3)cc2-c2cc3ccccc3oc2=O)N1Cc1ccco1 (stereo not drawn),23*,-6,4,3
COC(=O)c1ccc(C(=S)NCC2(N(C)C)CCCCC2)cc1,4,8,-4,x
Cc1oc2ncnc(N)c2c1C,-2,8,5,8
CCc1ccc(C2=CC(c3cc(Br)ccc3F)n3ncnc3N2)cc1 (stereo not drawn),6,38*,29*,17
Cc1ccc(-c2nc3ncccn3c2Nc2ccccc2C)o1,7,5,0,21
O=C(OCC(=O)N1CCN(C(=O)c2ccco2)CC1)c1cc(-c2ccco2)nc2ccccc12,24*,-14,2,11
COc1ccc(/C=C(\NC(=O)/C=C/c2ccco2)C(=O)NCCc2nc3ccccc3[nH]2)cc1,23*,-5,-6,6
COc1ccc(N/N=C(\C#N)C(=N)N2CCCCC2)cc1,6,-2,9,x
COC(=O)c1ccccc1NC(=O)/C=N/O,2,5,8,-4
Cc1ccc(C(C2=C(O)CC(C)(C)CC2=O)C2C(=O)CC(C)(C)CC2=O)s1 (stereo not drawn),17,-3,6,-3
